Assay outcomes deposited in PubChem BioAssay by National Center for Advancing Translational Sciences (NCATS).
In the library only some 2.5% were active in any assay of this set; here they are far more common.
ClpP mod – qHTS Assay for Activators of ClpP; ATP-dependent Clp protease proteolytic subunit (Bacillus subtilis (strain 168)), P80244; purified B. subtilis ClpP, FRET peptide cleavage, 20 min; Potency, µM (titrated, usually from 57.5 µM), without a hit: at the highest dose activity change, negative = active; 1.9% of 340,000 active; active = well fitted falling curve with a large enough effect; inconclusive = small, poorly fitted or top-dose-only effect; inactive = no such curve, though single readings can be large or run the other way; note: potency is the fitted concentration of half-maximal effect; the source files actives as falling curves though it sought activators and does not explain the sign; nearly all actives have a fitted effect of over 65% in size
Target sequence (P80244 whole entry, looked up): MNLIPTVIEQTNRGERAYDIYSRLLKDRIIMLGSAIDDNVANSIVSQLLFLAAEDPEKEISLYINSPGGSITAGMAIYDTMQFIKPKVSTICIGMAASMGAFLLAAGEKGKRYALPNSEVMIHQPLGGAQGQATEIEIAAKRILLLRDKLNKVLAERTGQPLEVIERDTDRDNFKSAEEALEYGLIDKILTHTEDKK
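Purified B. subtilis ClpP, 10 microg/mL final in Tris/HCl pH8 with KCl, BSA, glycerol and Tween-20, cleaved an Abz/nitrotyrosine-quenched decapeptide. Fluorescence (ex 320, em 430) was read at 0 and 20 min at room temperature. Delta was normalized to 5.8 microM ADEP and DMSO/no-enzyme controls.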
miR-21 reporter – qHTS Assay for Modulators of miRNAs and/orActivators of miR-21. HeLa miR-21 FLuc reporter, luciferase, 48 h. 340,000 tested, under 10 active. Potency, µM (series often up to 38.3 µM), for inactives: top-dose activity change, positive = activation, actives largely listed as activators;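 note: % of control where 0% means no effect; miR-21 action dims this reporter so a rising signal means less miR-21 action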
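Using DMEM plus 10% FBS, HeLa miR-21-FLuc cells are incubated with test compounds (final up to about 40uM) for 48 hours; firefly luciferase signal is then imaged following reagent-mediated lysis.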
TrxR1 substrate – qHTS Assay for Substrates of Mammalian Selenoprotein Thioredoxin Reductase 1 (TrxR1): qHTS; Thioredoxin reductase 1, cytoplasmic (Rattus norvegicus), O89049; AID 588456, 2011; purified TrxR1 substrate turnover, NADPH consumption readout; 0.01% of 390,000 active; Potency, µM (titrated, usually from 114 µM), for the others: top-dose activity change, negative = substrate turnover; note: potency is the fitted concentration of half-maximal effect; % is set by controls: 0 for no effect and ±100 for the full control effect; nearly all actives have a fitted effect of over 50% in size
Target sequence (O89049 whole entry, looked up): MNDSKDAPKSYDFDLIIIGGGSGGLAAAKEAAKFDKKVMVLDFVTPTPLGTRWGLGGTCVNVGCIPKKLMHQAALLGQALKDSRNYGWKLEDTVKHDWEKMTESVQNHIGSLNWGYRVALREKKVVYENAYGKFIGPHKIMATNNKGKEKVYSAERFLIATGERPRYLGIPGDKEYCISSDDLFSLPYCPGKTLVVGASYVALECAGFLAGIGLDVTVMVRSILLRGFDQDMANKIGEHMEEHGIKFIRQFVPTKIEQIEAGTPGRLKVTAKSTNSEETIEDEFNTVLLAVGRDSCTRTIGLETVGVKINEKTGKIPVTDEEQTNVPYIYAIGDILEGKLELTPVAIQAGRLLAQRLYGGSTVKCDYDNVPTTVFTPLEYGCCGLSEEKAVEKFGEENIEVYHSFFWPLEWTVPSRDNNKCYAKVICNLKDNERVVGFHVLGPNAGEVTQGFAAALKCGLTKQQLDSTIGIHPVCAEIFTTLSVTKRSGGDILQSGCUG
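Rat TrxR1, dispensed at 90 nM, was prereduced with 400 uM NADPH (final) for 5 min at ~22 deg C, then incubated with compound 15 min before 400 uM selenite. A first-read NADPH fluorescence drop versus no-compound background flagged substrates.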
Apoferritin bind – qHTS Assay for Identification of Novel General Anesthetics | Potency, µM (top dose mostly 77.5 µM), without a hit: at the top dose activity change, negative = displacement, hits mostly inhibitors | apoferritin/1-aminoanthracene competitive binding, fluorescence | Ferritin light chain (Equus caballus), P02791 | 0.074% of 350,000 active | AID 485281, 2010; note: potency is the fitted concentration of half-maximal effect; % is set by controls: 0 for no effect and ±100 for the full control effect; nearly all actives have a fitted effect of over 20% in size
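Horse-spleen apoferritin (10 uM) was mixed with 50% saturated 1-aminoanthracene in PBS, exposed to compounds for 10 min at room temperature, and read for fluorescence (ex 380 nm, em 535 nm). Competitive displacement was fitted with a four-parameter Hill equation.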
TrxR1 inh – qHTS Assay for Inhibitors of Mammalian Selenoprotein Thioredoxin Reductase 1 (TrxR1): qHTS. recombinant rTrxR1, NADPH fluorescence consumption, selenite substrate. 1% of 390,000 active. Potency, µM (series often up to 114 µM), without a hit: at the top dose activity change, negative = inhibition, actives largely listed as inhibitors. Thioredoxin reductase 1, cytoplasmic (Rattus norvegicus), O89049; note: potency is the fitted concentration of half-maximal effect; % is set by controls: 0 for no effect and ±100 for the full control effect; nearly all actives have a fitted effect of over 65% in size
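Rat TrxR1 (90 nM in the dispensed reagent) was pre-reduced with 400 uM NADPH for 5 min at room temperature, then incubated with compound for 15 min. After 400 uM selenite was added, NADPH fluorescence (Ex 340/Em 450 nm) was followed for 8 min.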
* hit, by the source's call; ? = inconclusive; . = no result shown; [ ] = another dose, or the depositor's remark. Unless noted, calls come from the whole dose curve; as a rule, active = well fitted curve in the direction sought with a large enough effect; inconclusive = small, poorly fitted or top-dose-only effect, or another doubt; inactive = no such curve, though single readings can be large; an effect the other way counts as inactive or inconclusive.

SMILES	ClpP mod	miR-21 reporter	TrxR1 substrate	Apoferritin bind	TrxR1 inh
CC1CCCCN1C(=S)Nc1ccc2nc3n(c(=O)c2c1)CCCCC3 (configuration not stated)	28µM*	-20%	15%	-17%	?
CC(C)c1[nH]nc2c1C(Cc1ccccc1)C(C#N)=C(N)O2 (configuration not stated)	-3%	-1%	9%	-17%	18µM*
O=C(O)Cn1nnc2ccccc21	0%	-8%	9%	8%	22%
Cc1ccc(S(=O)(=O)N2CCC(C(=O)NNC(=O)c3ccccc3O)CC2)cc1C	?	.	-6%	.	-5%
CC(=O)c1cccc(NC(=S)NC(=O)c2cncc(Br)c2)c1	-4%	-20%	-9%	-8%	22µM*
CCNC(=O)c1cc2c(=O)n3cccc(C)c3nc2n(CCc2ccccc2)c1=N	?	-5%	237%	52%	-14%
COC(=O)c1ccc(NC(=O)CC2C(=O)N(c3ccccc3)C(=O)N2Cc2cccs2)cc1 (configuration not stated)	0%	-3%	1%[57.1 µM]	2%	19%[57.1 µM]
Cc1ccc(NC(=O)c2nc(S(=O)(=O)Cc3ccccc3)ncc2Cl)cc1	.	?	-2%	?	8.9µM*
CC(N)c1csc(Nc2ccc(C(=O)NCCCO)cn2)n1 (configuration not stated)	-14%	.	.	.	.
O=C(Oc1ccc(Cl)cc1)c1cc(-c2ccc3c(c2)OCCO3)on1	?	-4%	3%	-13%	-1%
COc1ccc(OC)c(NC(=O)c2nc(S(=O)(=O)Cc3ccccc3F)ncc2Cl)c1	-16%	.	14%	.	?
Cc1ccc(-n2nc(CO)c(C(=O)NCc3cccs3)n2)cc1C	28µM*	14%	9%	-3%	20%
N#Cc1cc(-c2cccc(Cl)c2)c[nH]c1=O	22µM*	-3%	37%[57.1 µM]	-8%	13%[57.1 µM]
BrC(=C\c1ccccc1)/C=N/Nc1ccc2nncn2n1	.	18%	-10%	-12%	18µM*
Cc1cc(N2CCCC2)nc2ccc(NC(=S)NCCCOC(C)C)cc12	-11%	4%	6%	-14%	45µM*
O=C1CCCc2c1ccc1ccccc21	-3%	.	14%[57.1 µM]	.	-7%
N#C/C(=C/c1ccc(N2CCOCC2)o1)c1ccc(Cl)cc1	-1%	22%	-2%	-24%	3.2µM*
CC(C)(C)NC(=O)C12CC3CC(CC(Cl)(C3)C1)C2	-2%	0%	4%[57.1 µM]	-11%	23%[57.1 µM]
CN1CCCCc2c1nc1c(c2N)CCCC1	25µM*	-13%	8%	-9%	-26%
c1ccc2c(c1)Cn1c-2nc2ccccc21	25µM*	-26%	28%	4%	-1%
O=C(NCCCc1nc2ccccc2n1Cc1ccccc1Cl)c1ccco1	-2%	6%	0%	0%	0%
Cc1cccc(CS(=O)(=O)c2ncc(Cl)c(C(=O)Nc3c(C)cccc3C)n2)c1	2%	?	10%	-17%	?
CC1(C(=O)NC2CCCCC2)Cc2ccccc2C(=O)N1Cc1ccccc1Cl (configuration not stated)	32µM*	-8%	43%	-9%	85%
CC1C/C(=C/c2ccncc2)C(=O)/C(=C/c2ccncc2)C1 (configuration not stated)	1%	?	3%	-13%	14µM*
COc1cccc(CC(=O)OC(C)C(=O)Nc2ccc(Cl)cn2)c1 (configuration not stated)	-7%	.	-2%	.	7%
SMILES	ClpP mod	miR-21 reporter	TrxR1 substrate	Apoferritin bind	TrxR1 inh
Cc1csc2nc(COc3ccccc3NC(=O)c3ccco3)cc(=O)n12	-1%	-2%	1%	-7%	7%
O=C(NCc1cccnc1)/C(=C/c1ccc(-c2ccc(Cl)cc2)o1)S(=O)(=O)c1ccccc1	-4%	?	-2%	-18%	5µM*
COc1ccc(CCNC(=O)CCCn2c(=O)c3ccccc3n(Cc3cccc(Cl)c3)c2=O)cc1OC	1%	11%	7%	30%	13%
C=CCn1c2ccccc2n2nc(C)c(=O)nc12	22µM*	1%	30%	-2%	-16%
Cc1cc(C)cc(NC(=O)c2oc3ccccc3c2COc2ccccc2)c1	25µM*	0%	6%[57.1 µM]	-4%	-17%
O=C(CN1C(=O)CC(c2ccccc2)=Nc2ccccc21)Nc1ccc(Br)cc1	-4%	17%	4%[57.1 µM]	-3%	17%[57.1 µM]
Cc1oc(-c2cccs2)nc1CS(=O)CC(=O)NC1CCCCCC1 (configuration not stated)	-1%	-9%	5%[57.1 µM]	?	5µM*
O=C(NC(=S)NC1C2CC3CC(C2)CC1C3)c1ccccc1 (configuration not stated)	-2%	-28%	5%	?	50µM*
CC1Cn2c(nc3sc4c(c3c2=O)CCC4)N1CCO (configuration not stated)	18µM*	-16%	4%	-7%	-9%
O=C(Nc1ccc(F)cc1)c1nc(S(=O)(=O)Cc2ccccc2)ncc1Cl	1%	?	1%	?	3.5µM*
COc1ccc(C2C(C#N)=C(N)Oc3c2sc2nc(C)cc(C)c32)cc1 (configuration not stated)	28µM*	-6%	-2%	-15%	-1%
CCOC(=O)c1c(NC(=O)c2ccoc2C)sc2c1CCC2	35µM*	-9%	50%	-4%	8%
CC(=O)Oc1ccc(C(=O)[C@H]2[C@H]3C(=O)N(c4ccccc4)C(=O)[C@H]3[C@@H]3C=CC=NN32)cc1	2%	-25%	-7%	-11%	11µM*
COc1cc2c(NC3CCN(C)CC3)nc(N3CCCN(C)CC3)nc2cc1OCCN(C)C	4%	.	106%	.	-34%
Cc1c(OCC(=O)N2CCC(C(=O)O)CC2)ccc2c3c(c(=O)oc12)CCC3	4%	-3%	95%	-3%	14µM*
COc1ccc(S(=O)(=O)NCCc2csc3nc(-c4ccc(OC)c(OC)c4)nn23)cc1C	0%	-12%	-2%[57.1 µM]	-12%	7%[57.1 µM]
CCCN1CCN(c2ncc3c(n2)CCN(Cc2ccc(OC)c(OC)c2OC)C3)CC1	-3%	14%	6%[57.1 µM]	-7%	11%[57.1 µM]
CCOc1ccc(C(=O)Nc2ccc3nc(SCC(=O)N4CCc5ccccc54)sc3c2)cc1	?	4%	-1%	-8%	-28%
O=C(CNc1cccc(S(=O)(=O)N2CCCC2)c1)Nc1cccc(Br)c1	-1%	.	-8%	.	-10%
O=C(O)c1cccc(Nc2ccc3nonc3c2[N+](=O)[O-])c1	1%	-2%	-14%	-14%	4%
CCN=C1SC(C(=O)Nc2cccc(C)c2)CC(=O)N1CC (configuration not stated)	0%	1%	0%	-3%	8%
